Inconclusive results are not listed. Calls of active or inactive are those of the source. The call rests on the fitted dose curve; in most records, active means well fitted inhibition curve with a large enough effect; inconclusive means small, poorly fitted or top-dose-only effect; inactive means flat fitted curve, though single readings scatter.
Assay: Primary qHTS for inhibitors of nuclear receptor binding SET domain protein 2 (NSD2) in an isogenic RCH-ACV NSD2 p.E1099K mutant (9B) (AID 1645876); further: nearly all actives have a fitted effect of over 70% in size
Details: RCH-ACV (leukaemia line) NSD2 E1099K (9B) viability, CellTiter-Glo, 72 h; series mostly up to 44.9 µM
Potency means the concentration at half of the fitted maximal effect.

SMILES	Potency
Cc1cc2nc3c(=O)[nH]c(=O)nc-3n(CC(O)C(O)C(O)CO)c2cc1C (stereo not drawn)	inactive
CN(C(Cc1ccc(OS(=O)(=O)c2cccc3cnccc23)cc1)C(=O)N1CCN(c2ccccc2)CC1)S(=O)(=O)c1cccc2cnccc12 (stereo not drawn)	7.31 µM (active)
O[C@@H](COc1cccc2ncccc12)CN1CCN(C2c3ccccc3[C@@H]3[C@H](c4ccccc42)C3(F)F)CC1 (stereo partly drawn)	15 µM (active)

From PubChem BioAssay (NCATS)
